Results published in ChEMBL document CHEMBL1961873, “Compounds: GSK PKIS; Assays: Nanosyn kinase panel” (2012).

Legend:
[1] = target: Protein kinase C gamma type (Homo sapiens) (UniProt P05129); conditions: at 1 µM;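 note: each value is an averaged percent inhibition of the enzyme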
[2] = target: T1, Protein kinase C iota type (Homo sapiens) (UniProt P41743); conditions: at 0.1 µM
T1 sequence (whole entry): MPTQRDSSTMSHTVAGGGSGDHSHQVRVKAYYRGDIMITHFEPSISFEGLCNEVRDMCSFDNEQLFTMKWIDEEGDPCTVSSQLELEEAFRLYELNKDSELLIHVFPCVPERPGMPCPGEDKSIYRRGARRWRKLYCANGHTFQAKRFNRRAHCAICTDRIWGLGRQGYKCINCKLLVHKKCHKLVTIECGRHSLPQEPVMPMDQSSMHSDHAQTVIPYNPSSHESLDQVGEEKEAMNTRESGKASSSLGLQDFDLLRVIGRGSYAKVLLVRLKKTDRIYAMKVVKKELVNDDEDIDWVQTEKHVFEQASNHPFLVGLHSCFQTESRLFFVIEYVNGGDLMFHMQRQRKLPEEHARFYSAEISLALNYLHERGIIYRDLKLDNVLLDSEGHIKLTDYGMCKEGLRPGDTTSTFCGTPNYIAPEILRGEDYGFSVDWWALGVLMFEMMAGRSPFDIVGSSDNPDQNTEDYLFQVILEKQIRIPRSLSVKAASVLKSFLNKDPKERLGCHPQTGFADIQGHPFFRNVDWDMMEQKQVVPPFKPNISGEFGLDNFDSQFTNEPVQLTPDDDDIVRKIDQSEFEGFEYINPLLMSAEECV

[3] = target: T1, Protein kinase C iota type (Homo sapiens); conditions: at 1 µM
[4] = target: Protein kinase C theta type (Homo sapiens) (UniProt Q04759); conditions: at 0.1 µM
[5] = target: Protein kinase C theta type (Homo sapiens) (UniProt Q04759); conditions: at 1 µM
[6] = target: Protein kinase C beta type (Homo sapiens) (UniProt P05771); conditions: at 0.1 µM
[7] = target: Protein kinase C beta type (Homo sapiens) (UniProt P05771); conditions: at 1 µM
[8] = target: T2, Serine/threonine-protein kinase D1 (Homo sapiens) (UniProt Q15139); conditions: at 0.1 µM
T2 sequence (whole entry): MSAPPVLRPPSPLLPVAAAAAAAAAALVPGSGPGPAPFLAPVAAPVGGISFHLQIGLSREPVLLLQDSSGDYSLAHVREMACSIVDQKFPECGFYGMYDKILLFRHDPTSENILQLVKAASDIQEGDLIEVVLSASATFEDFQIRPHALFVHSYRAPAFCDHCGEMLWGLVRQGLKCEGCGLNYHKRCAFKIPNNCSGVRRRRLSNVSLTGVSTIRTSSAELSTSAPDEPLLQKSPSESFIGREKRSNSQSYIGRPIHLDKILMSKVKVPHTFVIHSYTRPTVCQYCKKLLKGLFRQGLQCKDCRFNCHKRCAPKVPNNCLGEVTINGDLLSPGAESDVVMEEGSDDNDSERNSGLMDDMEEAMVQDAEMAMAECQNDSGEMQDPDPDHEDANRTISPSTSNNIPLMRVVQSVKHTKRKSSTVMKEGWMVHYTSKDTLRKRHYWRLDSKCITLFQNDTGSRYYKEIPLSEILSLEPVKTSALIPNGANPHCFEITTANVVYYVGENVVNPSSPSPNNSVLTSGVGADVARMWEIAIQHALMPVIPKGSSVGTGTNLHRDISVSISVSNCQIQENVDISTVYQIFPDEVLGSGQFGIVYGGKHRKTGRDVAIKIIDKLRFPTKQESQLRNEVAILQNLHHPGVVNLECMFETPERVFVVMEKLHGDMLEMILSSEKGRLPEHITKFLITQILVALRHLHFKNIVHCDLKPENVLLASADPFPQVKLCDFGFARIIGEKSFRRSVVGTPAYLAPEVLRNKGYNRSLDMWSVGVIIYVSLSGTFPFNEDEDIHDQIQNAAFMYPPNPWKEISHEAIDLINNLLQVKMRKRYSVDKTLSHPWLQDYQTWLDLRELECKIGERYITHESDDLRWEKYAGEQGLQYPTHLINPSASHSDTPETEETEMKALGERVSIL

[9] = target: T2, Serine/threonine-protein kinase D1 (Homo sapiens); conditions: at 1 µM
[10] = target: T3, Serine/threonine-protein kinase D2 (Homo sapiens) (UniProt Q9BZL6); conditions: at 0.1 µM
T3 sequence (whole entry): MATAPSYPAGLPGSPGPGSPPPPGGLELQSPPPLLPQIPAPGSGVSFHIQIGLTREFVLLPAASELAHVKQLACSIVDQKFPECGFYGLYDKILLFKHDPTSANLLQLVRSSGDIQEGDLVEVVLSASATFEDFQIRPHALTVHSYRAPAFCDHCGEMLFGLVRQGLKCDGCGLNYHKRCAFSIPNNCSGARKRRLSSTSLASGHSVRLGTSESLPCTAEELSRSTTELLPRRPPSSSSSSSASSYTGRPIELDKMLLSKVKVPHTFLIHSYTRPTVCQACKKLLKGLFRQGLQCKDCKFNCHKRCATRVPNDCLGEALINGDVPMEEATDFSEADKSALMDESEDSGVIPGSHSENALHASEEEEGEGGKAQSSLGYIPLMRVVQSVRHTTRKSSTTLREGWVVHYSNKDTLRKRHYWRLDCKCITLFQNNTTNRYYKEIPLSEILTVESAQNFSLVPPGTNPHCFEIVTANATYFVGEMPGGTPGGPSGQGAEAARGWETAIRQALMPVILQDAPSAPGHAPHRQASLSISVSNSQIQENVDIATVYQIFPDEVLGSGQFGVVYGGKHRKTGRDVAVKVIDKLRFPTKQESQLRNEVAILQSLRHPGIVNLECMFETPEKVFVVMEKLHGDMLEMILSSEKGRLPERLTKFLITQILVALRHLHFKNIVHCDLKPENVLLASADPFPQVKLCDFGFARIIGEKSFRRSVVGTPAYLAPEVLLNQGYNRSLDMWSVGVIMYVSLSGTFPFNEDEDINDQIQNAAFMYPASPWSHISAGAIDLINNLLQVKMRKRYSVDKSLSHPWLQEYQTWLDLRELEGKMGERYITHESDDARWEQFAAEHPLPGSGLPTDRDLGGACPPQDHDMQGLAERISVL

[11] = target: T3, Serine/threonine-protein kinase D2 (Homo sapiens); conditions: at 1 µM
[12] = target: T4, Serine/threonine-protein kinase D3 (Homo sapiens) (UniProt O94806); conditions: at 0.1 µM
T4 sequence (whole entry): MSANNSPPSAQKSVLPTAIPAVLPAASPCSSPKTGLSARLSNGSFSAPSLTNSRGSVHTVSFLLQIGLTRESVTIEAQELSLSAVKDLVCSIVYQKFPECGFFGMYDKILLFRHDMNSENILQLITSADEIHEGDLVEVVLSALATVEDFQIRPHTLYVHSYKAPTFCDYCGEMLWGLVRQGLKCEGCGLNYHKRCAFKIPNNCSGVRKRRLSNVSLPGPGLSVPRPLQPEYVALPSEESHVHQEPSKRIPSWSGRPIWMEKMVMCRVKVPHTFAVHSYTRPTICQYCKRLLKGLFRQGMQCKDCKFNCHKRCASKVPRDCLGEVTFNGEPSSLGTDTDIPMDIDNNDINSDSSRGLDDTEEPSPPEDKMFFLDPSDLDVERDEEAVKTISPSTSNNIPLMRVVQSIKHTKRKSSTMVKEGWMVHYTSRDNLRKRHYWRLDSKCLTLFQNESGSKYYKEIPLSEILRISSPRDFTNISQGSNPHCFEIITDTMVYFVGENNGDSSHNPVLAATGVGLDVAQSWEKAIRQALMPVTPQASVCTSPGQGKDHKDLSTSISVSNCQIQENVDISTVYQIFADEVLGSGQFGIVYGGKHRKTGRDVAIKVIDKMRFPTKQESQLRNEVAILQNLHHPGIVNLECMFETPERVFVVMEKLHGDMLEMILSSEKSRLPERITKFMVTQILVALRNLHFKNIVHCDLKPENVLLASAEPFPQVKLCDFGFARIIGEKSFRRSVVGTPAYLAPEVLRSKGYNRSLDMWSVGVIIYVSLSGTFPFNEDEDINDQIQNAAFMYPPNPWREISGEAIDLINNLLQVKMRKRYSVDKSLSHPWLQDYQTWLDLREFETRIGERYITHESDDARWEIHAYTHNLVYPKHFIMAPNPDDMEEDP

[13] = target: T4, Serine/threonine-protein kinase D3 (Homo sapiens); conditions: at 1 µM
[14] = target: T5, cGMP-dependent protein kinase 1 (Homo sapiens) (UniProt Q13976); conditions: at 0.1 µM
T5 sequence (whole entry): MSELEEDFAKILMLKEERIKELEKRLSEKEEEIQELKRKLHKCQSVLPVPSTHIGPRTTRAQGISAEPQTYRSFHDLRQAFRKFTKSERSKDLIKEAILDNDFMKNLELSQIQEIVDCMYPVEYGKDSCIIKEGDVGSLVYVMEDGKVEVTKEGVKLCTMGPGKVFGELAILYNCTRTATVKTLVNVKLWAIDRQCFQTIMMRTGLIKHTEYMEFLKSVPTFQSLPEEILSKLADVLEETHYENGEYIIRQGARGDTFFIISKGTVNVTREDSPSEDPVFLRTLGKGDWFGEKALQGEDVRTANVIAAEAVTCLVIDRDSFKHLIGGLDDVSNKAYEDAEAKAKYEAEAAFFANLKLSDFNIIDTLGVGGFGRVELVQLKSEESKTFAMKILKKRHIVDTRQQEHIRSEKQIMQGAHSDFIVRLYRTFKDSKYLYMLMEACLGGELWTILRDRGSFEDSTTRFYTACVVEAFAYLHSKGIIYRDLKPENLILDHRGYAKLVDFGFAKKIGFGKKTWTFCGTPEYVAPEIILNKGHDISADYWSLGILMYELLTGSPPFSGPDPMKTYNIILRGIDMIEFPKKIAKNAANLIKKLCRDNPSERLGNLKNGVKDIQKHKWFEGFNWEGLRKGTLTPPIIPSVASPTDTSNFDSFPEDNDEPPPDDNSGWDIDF

[15] = target: T5, cGMP-dependent protein kinase 1 (Homo sapiens); conditions: at 1 µM
[16] = target: T6, cGMP-dependent protein kinase 2 (Homo sapiens) (UniProt Q13237); conditions: at 0.1 µM
T6 sequence (whole entry): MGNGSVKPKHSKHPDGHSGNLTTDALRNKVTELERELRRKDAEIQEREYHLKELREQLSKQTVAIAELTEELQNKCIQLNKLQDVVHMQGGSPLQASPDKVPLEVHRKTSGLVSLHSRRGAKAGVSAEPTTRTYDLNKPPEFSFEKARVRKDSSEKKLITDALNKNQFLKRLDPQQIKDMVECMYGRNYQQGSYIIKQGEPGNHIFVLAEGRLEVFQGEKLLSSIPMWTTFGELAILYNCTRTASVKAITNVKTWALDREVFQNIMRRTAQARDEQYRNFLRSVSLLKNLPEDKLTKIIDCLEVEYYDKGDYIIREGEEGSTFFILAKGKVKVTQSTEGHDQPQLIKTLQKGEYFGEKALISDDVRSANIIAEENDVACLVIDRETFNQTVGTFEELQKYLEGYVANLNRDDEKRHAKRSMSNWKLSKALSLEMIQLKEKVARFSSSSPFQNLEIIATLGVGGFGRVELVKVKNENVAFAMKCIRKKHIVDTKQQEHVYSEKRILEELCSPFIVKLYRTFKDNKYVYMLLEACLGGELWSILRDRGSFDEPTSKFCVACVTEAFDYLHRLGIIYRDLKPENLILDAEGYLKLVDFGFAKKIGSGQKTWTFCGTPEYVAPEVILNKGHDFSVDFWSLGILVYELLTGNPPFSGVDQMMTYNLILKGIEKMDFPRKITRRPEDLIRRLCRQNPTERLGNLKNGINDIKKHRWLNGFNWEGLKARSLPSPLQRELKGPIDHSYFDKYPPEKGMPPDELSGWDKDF

[17] = target: T6, cGMP-dependent protein kinase 2 (Homo sapiens); conditions: at 1 µM
[18] = target: T7, cAMP-dependent protein kinase catalytic subunit PRKX (Homo sapiens) (UniProt P51817); conditions: at 0.1 µM
T7 sequence (whole entry): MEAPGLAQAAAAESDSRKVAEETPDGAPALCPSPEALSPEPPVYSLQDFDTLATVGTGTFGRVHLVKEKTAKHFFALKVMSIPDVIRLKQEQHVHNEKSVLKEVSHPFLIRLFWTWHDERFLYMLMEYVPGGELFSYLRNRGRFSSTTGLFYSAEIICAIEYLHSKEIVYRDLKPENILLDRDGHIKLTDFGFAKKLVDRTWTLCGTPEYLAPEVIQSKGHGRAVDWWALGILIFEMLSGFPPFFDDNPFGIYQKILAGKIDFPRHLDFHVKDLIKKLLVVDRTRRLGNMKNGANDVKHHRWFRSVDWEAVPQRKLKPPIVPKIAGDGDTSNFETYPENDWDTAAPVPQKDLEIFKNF

[19] = target: T7, cAMP-dependent protein kinase catalytic subunit PRKX (Homo sapiens); conditions: at 1 µM
[20] = target: Rho-associated protein kinase 1 (Homo sapiens) (UniProt Q13464); conditions: at 0.1 µM;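 note: values are mean percent inhibition of ROCK1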
Rho-associated protein kinase 1 (Homo sapiens), sequence (Q13464 2-1354 limits assumed): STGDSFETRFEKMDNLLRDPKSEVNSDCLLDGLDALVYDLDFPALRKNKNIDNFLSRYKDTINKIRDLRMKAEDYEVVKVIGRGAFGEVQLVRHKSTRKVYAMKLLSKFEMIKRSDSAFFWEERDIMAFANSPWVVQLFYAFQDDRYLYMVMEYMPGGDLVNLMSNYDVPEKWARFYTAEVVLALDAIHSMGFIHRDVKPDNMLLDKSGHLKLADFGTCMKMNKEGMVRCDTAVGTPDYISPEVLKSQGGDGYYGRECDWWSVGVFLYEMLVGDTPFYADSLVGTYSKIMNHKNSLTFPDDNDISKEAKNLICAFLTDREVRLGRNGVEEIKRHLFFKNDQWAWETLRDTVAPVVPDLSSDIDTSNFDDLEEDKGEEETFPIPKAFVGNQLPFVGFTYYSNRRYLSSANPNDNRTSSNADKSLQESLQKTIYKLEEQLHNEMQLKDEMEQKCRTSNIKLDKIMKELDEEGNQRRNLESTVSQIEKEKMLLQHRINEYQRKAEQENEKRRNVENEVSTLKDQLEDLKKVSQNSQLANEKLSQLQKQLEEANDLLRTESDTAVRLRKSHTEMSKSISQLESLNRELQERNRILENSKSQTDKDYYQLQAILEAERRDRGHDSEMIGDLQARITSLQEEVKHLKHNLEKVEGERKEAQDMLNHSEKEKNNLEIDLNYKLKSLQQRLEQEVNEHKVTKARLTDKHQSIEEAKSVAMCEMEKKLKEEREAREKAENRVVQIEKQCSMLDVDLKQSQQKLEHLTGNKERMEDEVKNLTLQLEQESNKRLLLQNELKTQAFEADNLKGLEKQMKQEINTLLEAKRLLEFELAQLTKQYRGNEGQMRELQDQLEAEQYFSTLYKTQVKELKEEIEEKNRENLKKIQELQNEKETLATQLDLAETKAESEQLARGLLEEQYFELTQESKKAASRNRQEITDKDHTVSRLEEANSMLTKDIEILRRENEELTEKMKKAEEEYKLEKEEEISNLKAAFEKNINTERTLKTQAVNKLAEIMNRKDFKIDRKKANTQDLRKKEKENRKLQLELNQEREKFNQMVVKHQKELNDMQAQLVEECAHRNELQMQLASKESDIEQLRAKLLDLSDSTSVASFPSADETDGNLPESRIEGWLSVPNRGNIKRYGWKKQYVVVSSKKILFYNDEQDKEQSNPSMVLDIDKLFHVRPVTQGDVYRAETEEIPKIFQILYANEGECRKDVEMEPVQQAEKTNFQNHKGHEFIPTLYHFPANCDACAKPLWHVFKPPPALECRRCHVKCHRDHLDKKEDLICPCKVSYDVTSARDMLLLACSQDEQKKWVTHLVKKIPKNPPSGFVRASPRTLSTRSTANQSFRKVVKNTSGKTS

Protein kinase C theta type (Homo sapiens), sequence (Q04759 whole entry, looked up): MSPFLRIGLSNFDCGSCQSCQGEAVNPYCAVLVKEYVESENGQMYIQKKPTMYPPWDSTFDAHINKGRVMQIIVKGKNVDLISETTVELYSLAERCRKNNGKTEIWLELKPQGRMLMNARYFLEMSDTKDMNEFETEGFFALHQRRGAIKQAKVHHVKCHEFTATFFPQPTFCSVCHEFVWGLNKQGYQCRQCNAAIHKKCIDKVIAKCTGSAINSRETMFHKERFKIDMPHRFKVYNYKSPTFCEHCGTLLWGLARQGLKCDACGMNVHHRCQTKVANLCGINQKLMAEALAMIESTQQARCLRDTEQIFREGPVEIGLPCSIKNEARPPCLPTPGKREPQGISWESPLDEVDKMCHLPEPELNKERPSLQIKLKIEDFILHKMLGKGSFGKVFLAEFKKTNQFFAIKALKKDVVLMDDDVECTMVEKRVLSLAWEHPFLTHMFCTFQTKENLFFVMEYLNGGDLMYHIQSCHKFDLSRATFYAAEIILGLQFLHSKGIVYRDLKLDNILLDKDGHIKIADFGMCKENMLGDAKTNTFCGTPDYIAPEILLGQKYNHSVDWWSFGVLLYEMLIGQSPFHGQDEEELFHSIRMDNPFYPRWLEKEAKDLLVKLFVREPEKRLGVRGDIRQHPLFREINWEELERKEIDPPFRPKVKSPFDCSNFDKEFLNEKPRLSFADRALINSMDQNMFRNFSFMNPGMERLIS
Protein kinase C beta type (Homo sapiens), sequence (P05771 2-671 limits assumed): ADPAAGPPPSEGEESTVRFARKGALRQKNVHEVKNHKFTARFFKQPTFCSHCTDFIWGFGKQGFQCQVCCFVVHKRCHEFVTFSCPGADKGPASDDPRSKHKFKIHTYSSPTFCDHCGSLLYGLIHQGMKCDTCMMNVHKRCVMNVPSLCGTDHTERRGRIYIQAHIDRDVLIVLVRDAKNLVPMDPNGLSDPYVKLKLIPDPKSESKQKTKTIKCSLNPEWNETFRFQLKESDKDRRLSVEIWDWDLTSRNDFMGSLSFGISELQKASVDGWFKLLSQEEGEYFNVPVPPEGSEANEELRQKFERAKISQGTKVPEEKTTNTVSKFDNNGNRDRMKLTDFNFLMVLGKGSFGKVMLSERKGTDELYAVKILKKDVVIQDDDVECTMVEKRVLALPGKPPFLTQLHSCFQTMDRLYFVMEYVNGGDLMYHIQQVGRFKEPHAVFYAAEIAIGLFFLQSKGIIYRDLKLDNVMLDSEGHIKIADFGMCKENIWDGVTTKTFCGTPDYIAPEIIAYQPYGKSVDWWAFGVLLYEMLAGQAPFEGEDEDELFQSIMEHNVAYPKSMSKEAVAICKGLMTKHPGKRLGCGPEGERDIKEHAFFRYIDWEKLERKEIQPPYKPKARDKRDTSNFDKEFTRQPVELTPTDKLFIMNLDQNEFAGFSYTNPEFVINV

SMILES	inhibition [1] [%]	inhibition [2] [%]	inhibition [3] [%]	inhibition [4] [%]	inhibition [5] [%]	inhibition [6] [%]	inhibition [7] [%]	inhibition [8] [%]	inhibition [9] [%]	inhibition [10] [%]	inhibition [11] [%]	inhibition [12] [%]	inhibition [13] [%]	inhibition [14] [%]	inhibition [15] [%]	inhibition [16] [%]	inhibition [17] [%]	inhibition [18] [%]	inhibition [19] [%]	inhibition [20] [%]
O=C(Nc1n[nH]c2nnc(-c3cccnc3)cc12)C1CC1	2.11	-0.5	-0.56	-0.08	0.79	0.49	3.21	-0.5	0.81	-1.06	0.68	-0.7	0.02	-0.91	0.14	1.31	7.32	-0.34	-0.33	-0.21
COc1cccc(-n2ncc3c(N/N=C/c4ccc(C(=O)NCCN(C)C)cc4)ncnc32)c1	4.05	2.38	10.3	1.61	1.46	1.88	17.7	2.09	7.26	2.5	6.33	2.63	4.71	2.79	1.97	4.28	20.5	1.32	5.04	3.7
Cn1c(-c2nonc2N)nc2cnccc21	2.78	1.03	3.76	1.13	3.08	1.16	5.62	3.06	14.8	2.42	10.4	2.73	8.54	3.02	15	6.01	38.7	2.45	6.56	10.8
